Assay outcomes (PubChem BioAssay)
Sm TGR block: blocks Schistosoma mansoni thioredoxin glutathione reductase; Q962Y6; purified TGR, DTNB reduction, TNB absorbance 405 nm; Potency, µM (titrated, usually from 114 µM), hits mostly inhibitors; 360,000 compounds, 3% hits; AID 485364; active = well fitted inhibition curve with a large enough effect; inconclusive = small, poorly fitted or top-dose-only effect; inactive = no such curve, though single readings can be large or run the other way; also: nearly all actives have a fitted effect of over 60% in size
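TGR 20 nM + NADPH 100 uM (dispensed conc.), cpd preinc 15 min RT; start with NADPH (500 uM addition) then DTNB (15 mM addition). Kinetic TNB absorbance, 405 nm filter. Four-parameter Hill fit across titration.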
MARV entry inh: inhibitors of Marburg virus binding or cell entry. AID 540276. Marburg virus pseudotyped entry inhibition, cell reporter. Potency, µM (series often up to 37.8 µM), hits mostly inhibitors. 300,000 compounds, 1.8% hits; calls by dose curve; tested in HEK293 cells
VACV Venus inh: inhibitors of vaccinia virus (Venus reporter); Potency, µM (top dose mostly 36.5 µM), actives largely listed as inhibitors; Vaccinia virus Venus reporter expression, fluorescence; 330,000 compounds, 0.46% hits; AID 720580; calls by dose curve; tested in A549 cells; also: nearly all actives have a fitted effect of over 30% in size
VACV mCherry inh: vaccinia inhibition (mCherry reporter); 310,000 compounds, 0.63% hits; AID 720579; Vaccinia virus mCherry reporter infection, fluorescence; Potency, µM (top dose mostly 36.5 µM), actives largely listed as inhibitors; calls by dose curve; tested in A549 cells; also: nearly all actives have a fitted effect of over 35% in size
FMDV inh: antivirals against foot and mouth disease virus; FMDV antiviral cell-based qHTS; AID 1159524; Potency, µM (doses to about 57.9 µM), hits mostly inhibitors; 410,000 compounds, 1.2% hits; calls by dose curve; tested in HEK293T cells; also: read-out not given here; nearly all actives have a fitted effect of over 45% in size
Lassa entry inh: Lassa virus entry inhibition | 300,000 compounds, 1.2% hits | Lassa virus pseudotype entry inhibition, cell reporter | Potency, µM (doses to about 37.9 µM), usual class: inhibitors | AID 540256; calls by dose curve; tested in HEK293 cells; also: nearly all actives have a fitted effect of over 50% in size
A number is an active result; – = inactive; ? = inconclusive; · = not tested or not shown; ! = not active in a repeat; [ ] = remark or other dose. The list is not random: actives were taken first. Their share in the collection is about 5.4%.

SMILES	Sm TGR block	MARV entry inh	VACV Venus inh	VACV mCherry inh	FMDV inh	Lassa entry inh
COc1cc(C2Oc3ccccc3C=C2[N+](=O)[O-])cc(OC)c1OC (stereo not drawn)	32µM	·	·	·	13µM	·
CCOC(=O)C(NC(=O)C(Cc1ccc(N(CCCl)CCCl)cc1)NC(C)=O)C(C)C (stereo not drawn)	·	–	–	–	–	–
CC(CCC(=O)OC[C@H]1O[C@H](C#Cc2ccccc2)C=C[C@H]1Oc1ccc(C)cc1)=NO[C@@H](C)CN1CCCCc2nc(C)c(C)cc21	·	–	·	·	·	·
Cn1nnnc1Sc1ncnc2scc(-c3ccc[nH]3)c12	11.2µM	·	·	·	?	·
CNS(=O)(=O)c1cccc(C(=O)Nc2cccnc2)c1	–	–	–	·	–	–
COc1ccc(Cn2c(C(=O)O)c(CNCCc3cccs3)c3ccc(C)cc32)cc1	–	·	–	–	–	–
Cc1ccc(S(=O)(=O)N2CCCC(c3nc(-c4ccc(C)o4)no3)C2)cc1 (stereo not drawn)	–	?	–	–	·	–
Cc1cccc(NC(=O)CSc2nc3ccc(NC(=O)c4ccco4)cc3s2)c1	–	?	–	–	25µM	–
N#Cc1ccc(OCc2nnc(SCC(=O)N3CCCc4ccccc43)n2-c2ccccc2)cc1	–	18µM	·	·	–	26µM
Cc1nn(-c2nc(-c3ccc(F)cc3)cc(C(F)(F)F)n2)c(C)c1Cl	–	?	–	–	–	–
CCN(c1ccccc1)S(=O)(=O)c1ccc(Cl)c(NC(=O)COC(=O)c2cc(O)c3ccccc3c2O)c1	3.55µM	·	·	·	·	·
CCN(CC)S(=O)(=O)c1cccc(-c2nnc(SCCCC(=O)c3ccc(F)cc3)o2)c1	–	21µM!	·	·	?	?
Cc1ccc(C(=O)CSc2nnc3c4ccccc4nc(C(C)(C)C)n23)cc1	–	6.31µM	–	–	–	?
CCOC(=O)c1c(COC(=O)c2ccco2)nc2ccccc2[n+]1[O-]	?	–	–	·	–	–
C=Cc1c(C)/c2[n-]/c1=C\c1[n-]c(c(CC)c1C)/C=c1\[n-]c3c(c1C)C(=O)C(C(=O)[O-])C=3c1[n-]c(c(C)c1CCC(=O)[O-])\C=2.[Cu].[Na+].[Na+] (stereo not drawn)	·	31.5µM	·	·	·	?
Cc1ccc(-n2ncc3c(N4CCN(C)CC4)ncnc32)cc1C	–	·	–	–	–	–
CC1=CC2C(C(C)C)CCC(C)(O)C2CC1 (stereo not drawn)	·	·	–	–	–	·
C/C=C(/C)C(=O)O[C@H]1C(C)=C2C([C@@H]1OC(=O)CCCCCCC)[C@@](C)(OC(C)=O)C[C@@H](OC(=O)CCC)[C@@]1(O)[C@H]2OC(=O)[C@@]1(C)O (stereo partly drawn)	·	0.71µM	·	·	·	·
CCOC(=O)c1ccccc1NC(=O)COc1ccccc1-c1nnc(-c2ccccc2)o1	–	·	–	–	?	–
COCCn1c(/C=C/c2ccccc2)nc2ccccc21	–	10µM	–	–	–	?
Cc1ccc(OCC(=O)Nc2ccc3nc(SCc4ccccc4)sc3c2)cc1	–	–	–	–	–	–
CCCc1cc(C(=O)Nc2c(C)nn(Cc3ccc(Cl)c(Cl)c3)c2C)no1	–	?	–	–	?	?
O=CC1=C(N2CCOCC2)/C(=C\c2ccccc2)CC1	25µM	–	?	?	–	?
O=C(NCC1CCCO1)c1cc(S(=O)(=O)N2CCCCC2)ccc1Cl (stereo not drawn)	2.8µM	·	·	·	–	·
O=S(=O)(/C(=C/c1ccc(C(F)(F)F)cc1)c1nc2ccccc2[nH]1)c1ccccc1	17.8µM	11.2µM	10µM	10µM	?	?
SMILES	Sm TGR block	MARV entry inh	VACV Venus inh	VACV mCherry inh	FMDV inh	Lassa entry inh
COCCn1c(SCC(=O)Nc2ccccc2C(F)(F)F)nc2ccccc2c1=O	–	?	–	–	–	–
COC(=O)c1ccc(N2C(=O)C[C@H](N3CCN(C(=O)c4ccco4)CC3)C2=O)cc1	·	–	·	·	·	·
COc1ccc(CC(=O)n2[nH]c(=O)cc(C)c2=O)cc1OC	22.4µM	–	–	–	?	–
CCCc1nc2oc3c(Cl)ncnc3c2c2c1CCCC2	–	–	–[7.34 µM]	–[7.34 µM]	14.1µM	–
COc1ccc(NC(=O)Cn2c(SCc3ccc(C)cc3)nc3cccnc32)c(OC)c1	–	·	–	–	–	–
COc1ccc(S(=O)(=O)NNC(=O)c2ccc(-n3c(C)ccc3C)cc2)cc1	10µM	–	–	–	–	–
CCCCn1c(/C=C/c2ccco2)nc2ccccc21	10µM	–	–	–	–	–
COc1ccc2nc(C)cc(SCC(=O)N/N=C/c3ccc(O)cc3O)c2c1	–	?	?	?	?	?
O=C(CSc1nc2ccc([N+](=O)[O-])cc2[nH]1)NC1CCCCCC1	–	?	?	?	5.62µM	–
O=C(NC(Nc1ncc(S(=O)(=O)c2ccc([N+](=O)[O-])cc2)s1)(C(F)(F)F)C(F)(F)F)c1ccc(Cl)cc1	–	3.2µM	?	18µM	?	?
COC(=O)[C@@]1(C=C2c3ccc(F)cc3[C@@H](OC)[C@@H]2C)[C@@H]2CC=C[C@@H]21	·	–	·	·	·	·
